Screening data: PubChem BioAssay, National Center for Advancing Translational Sciences (NCATS)
Sampled rows, rich in hits. Any-hit rate of the full collection: about 1.4%.
RE007 growth inh: less growth of the S. pombe RE007 Vpr strain | S. pombe RE007 Vpr strain, BacTiter-Glo ATP luminescence, 24 h | Potency, µM (titrated, usually from 92.2 µM), for the others: at the top dose activity change, negative = less growth, usual class: inhibitors | hit rate 0.21% among 360,000 | AID 651644; active = well fitted falling curve with a large enough effect; inconclusive = small, poorly fitted or top-dose-only effect; inactive = no such curve, though single readings can be large or run the other way; also: nearly all actives have a fitted effect of over 50% in size
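Fission yeast strain RE007, carrying one chromosomally integrated HIV-1 vpr copy, was seeded at OD 0.01 in PMG+AL medium with 23 nL pinned compound. After 24 h at 30 °C and 99% humidity, viability was read by BacTiter-Glo luminescence.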
FBPA Giardia inh: blocks Giardia fructose-bisphosphate aldolase activity. AID 2451. Potency, µM (doses to about 59.6 µM), inactives show top-dose activity, negative = inhibition, actives largely listed as inhibitors. hit rate 0.71% among 290,000. purified Giardia FBPA; also: nearly all actives have a fitted effect of over 55% in size
Target sequence (A8B2U2 whole entry, looked up): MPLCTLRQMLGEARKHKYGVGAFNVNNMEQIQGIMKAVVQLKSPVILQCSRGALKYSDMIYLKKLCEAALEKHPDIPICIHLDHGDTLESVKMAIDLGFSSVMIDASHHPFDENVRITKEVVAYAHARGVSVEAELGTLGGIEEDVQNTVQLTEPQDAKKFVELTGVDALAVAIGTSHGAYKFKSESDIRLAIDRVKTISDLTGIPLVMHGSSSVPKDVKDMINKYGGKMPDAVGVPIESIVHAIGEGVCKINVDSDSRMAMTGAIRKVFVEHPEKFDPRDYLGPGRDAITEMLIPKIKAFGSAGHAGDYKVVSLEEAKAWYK
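40 nM FBPA preincubated 10 min at RT with compound (up to 57.5 uM final), then substrate plus GAPDH/TPI/NAD/arsenate coupling and diaphorase/resazurin added. Fluorescence read after 20 min at RT, 525/598 nm.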
LmPK inhibitor: LmPK (Leishmania mexicana) enzyme inhibition; Q27686; purified LmPK, Kinase-Glo ATP luminescence, 1 h; Potency, µM (highest dose often 57.5 µM), for the others: at the highest dose activity change, negative = inhibition, hits mostly inhibitors; hit rate 0.37% among 290,000; AID 1721
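Screened at intermediate enzyme activity to detect both inhibitors and activators: LmPK at 0.1 nM, with a 0.5 nM enzyme column as activation reference. PEP 0.5 mM, ADP 0.1 mM; ATP detected by luminescence after 1 h.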
AmpC no deterg: inhibitors of E. coli AmpC beta-lactamase without detergent; hit rate 0.52% among 330,000; AmpC nitrocefin hydrolysis, absorbance 480 nm, 0.0001% Triton; Potency, µM (doses to about 57.1 µM), inactives show at the highest dose activity change, negative = inhibition, actives largely listed as inhibitors; AID 485341; P00811;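 also: plate controls were no compound for no effect and no enzyme for full effect; nearly all actives have a fitted effect of over 20% in size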
Target sequence (P00811 whole entry, looked up): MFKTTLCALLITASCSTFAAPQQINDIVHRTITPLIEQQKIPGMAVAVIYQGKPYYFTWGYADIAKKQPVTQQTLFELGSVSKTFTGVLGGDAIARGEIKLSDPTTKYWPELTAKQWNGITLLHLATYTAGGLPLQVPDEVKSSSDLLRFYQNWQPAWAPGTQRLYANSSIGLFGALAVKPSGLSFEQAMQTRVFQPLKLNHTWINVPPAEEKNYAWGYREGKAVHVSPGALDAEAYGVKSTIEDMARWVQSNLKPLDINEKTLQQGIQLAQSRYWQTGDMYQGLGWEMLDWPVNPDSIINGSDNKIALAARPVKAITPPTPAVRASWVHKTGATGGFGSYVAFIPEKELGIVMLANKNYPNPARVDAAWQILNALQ
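AmpC (5.3 nM in the dispensed reagent) in 20 mM phosphate pH 7.0 with 0.01% (detergent screen) or 0.0001% Triton X-100 was preincubated with compounds for 15 min at room temperature. Nitrocefin was then added from an 800 uM solution, and hydrolysis was followed at 480 nm.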
TbPYK inhibitor: blocks Trypanosoma brucei pyruvate kinase; Q57TT1; TbPYK enzyme, Kinase-Glo Plus ATP luminescence, 45 min; Potency, µM (highest dose often 76.8 µM), inactives show at the top dose activity, negative = inhibition, most hits filed as inhibitors; hit rate 0.12% among 410,000; AID 624173; also: nearly all actives have a fitted effect of over 50% in size
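Activity of T. brucei pyruvate kinase was followed by Kinase-Glo Plus luminescence after the enzyme reacted 45 min at room temperature with 130 uM ADP (final) and substrate. Test compounds were added before ADP at multiple concentrations.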
AmpC inh detg: inhibitors of E. coli AmpC beta-lactamase with detergent; hit rate 0.041% among 370,000; Potency, µM (series often up to 114 µM), for inactives: at the highest dose activity change, negative = inhibition, actives largely listed as inhibitors; AmpC hydrolysis of nitrocefin, absorbance 480 nm, 0.01% Triton;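 also: 0% = no-compound wells and -100% = no-enzyme wells; nearly all actives have a fitted effect of over 25% in size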
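20 mM phosphate pH 7.0 + 0.01% (detergent screen) or 0.0001% Triton X-100; 5.3 nM AmpC reagent; cpd preinc 15 min RT; nitrocefin (800 uM stock) to start; A480 q20 s × 4 min; Activity was normalised to no-enzyme and no-compound control wells.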
Starred values were filed as active, the others as inactive; ? = inconclusive; . = not tested or not shown; [ ] = dose if it differs, or a comment. Unless noted, calls follow the shape of the dose curve; as a rule, active = well fitted curve in the direction sought with a large enough effect; inconclusive = small, poorly fitted or top-dose-only effect, or another doubt; inactive = no such curve, though single readings can be large; an effect the other way counts as inactive or inconclusive. Unless noted, % is scaled to controls: 0 for no effect and ±100 for the full control effect; potency is read from the fitted curve at half-maximal effect.

SMILES	RE007 growth inh	FBPA Giardia inh	LmPK inhibitor	AmpC no deterg	TbPYK inhibitor	AmpC inh detg
CCc1ccc(NC(=O)c2cc3sc(Cl)cc3n2C)cc1	.	.	.	.	-5%	56µM*
O=C(Nc1ccccc1C(F)(F)F)c1noc2c1CCCCC2	.	.	.	.	1%	20%
c1coc(-c2nnc(-c3ccco3)nn2)c1	14µM*	.	?	-18%	-23%	1%
C=Cc1ccc(Cn2c(C(=O)O)c(CNC3CCCCC3)c3ccc(OC)cc32)cc1	.	.	.	.	-10%	-1%
CC(C)Cn1c(C(C)NC(=O)Cc2ccccc2)nc2ccccc21 (stereo not drawn)	-26%	-1%	1%	1.6µM*	7%	?
O=C1CSC(=S)N1/N=C/c1ccc(Cl)c([N+](=O)[O-])c1	.	15%	3%	13µM*	.	5%
NCCCNCCCCNC(=O)C(O)NC(=O)CCCCCCN=C(N)N (stereo not drawn)	.	.	.	.	0%	.
Oc1ccc(-c2n[nH]c(=S)n2Cc2ccco2)cc1	-8%	-2%	11µM*	-8%	?	-5%
Cc1cccc(NCc2n[nH]c(=S)n2-c2ccccc2)c1	-17%	1%	-18%	-13%	?	4%
COc1cccc(NC(=O)Cn2cc3c(n2)CCCCC3)c1	6%	-3%	5%	-13%	-6%	?
COc1ccc2c(c1)sc1nc(-c3ccccc3)cn12	?	-23%	13µM*	3%	?	-2%
CCc1ccccc1Nc1cc(C(=O)NC(C)c2ccccc2)c2ccccc2n1 (stereo not drawn)	.	.	.	.	0%	4%
COc1cc(-n2c(-c3ccccc3)n[nH]c2=S)c(OC)cc1Cl	7%	4%	-9%	-30%	3.5µM*	-6%
Cc1cc(C)cc(NC(=O)CCN2C(=O)c3ccccc3Sc3ncccc32)c1	.	.	.	.	4%	-1%
COc1ncnc2c1NC1=C(S2)C(=NCCC(=O)O)CC(C)(C)C1	-9%	?	1%	-6%	-16%	1%
Cc1ccc(-c2nc3n(n2)Cc2ccccc2-3)cc1	?	-17%	7.9µM*	-30%	-21%	0%
O=C(O)C1CSC(c2coc3ccccc3c2=O)N1 (stereo not drawn)	40µM*	-10%	-2%	-14%	-11%	?
O=C(C1=C(O)C(=O)N(CCc2ccccc2)C1c1ccncc1)c1cc2ccccc2o1 (stereo not drawn)	12%	12%	2%	-24%	1%	5%
CC1CCc2nn(CC(=O)Nc3ccc(F)cc3F)cc2C1 (stereo not drawn)	-6%	-1%	0%	40µM*	-3%	?
O=C(CSc1oc(-c2ccc(F)cc2)nc1S(=O)(=O)c1ccc(Cl)cc1)c1ccccc1	.	.	.	.	-4%	?
O=C(Nc1nccs1)c1ccc(-c2ccc(F)c(Cl)c2)o1	-11%	.	0%	25µM*	-8%	0%
O=C(/C=C/c1ccc2c(c1)OCCO2)c1ccccc1	?	-4%	13µM*	-23%	-7%	2%
CN(C)c1ccc(NC(=O)/C=C/c2ccccc2Cl)cc1	-8%	2%	-4%	2.5µM*	-13%	?
Clc1ccc2c(SCC3CO3)c3ccccc3nc2c1 (stereo not drawn)	1µM*	.	.	.	-20%	.
COC(=O)c1c(NC(=O)COC(=O)c2ccc(NC(=O)CC#N)cc2)sc2c1CCCCC2	6%	3%	1%	32µM*	2%	2%
SMILES	RE007 growth inh	FBPA Giardia inh	LmPK inhibitor	AmpC no deterg	TbPYK inhibitor	AmpC inh detg
CCOc1ccc(NC(=O)CC2C(=O)N(c3cccc(C)c3)C(=O)N2Cc2cccnc2)cc1 (stereo not drawn)	.	.	.	.	-2%	16%
CCCCn1cc(S(=O)(=O)c2ccc(CC)cc2)c(=O)c2cc(F)c(N3CCCC(C)C3)cc21 (stereo not drawn)	.	.	.	.	0%	-6%
O=C(NC(=S)Nc1ccc(-c2ccc(CO)o2)cc1)c1cccs1	8%	-14%	-6%[11.5 µM]	10µM*	-12%	8%
Cc1ccc(NC(=O)c2c(C)oc3ncn(CC(C)C)c(=O)c23)nc1	.	.	.	.	1%	0%
C/C(=N\NC(=O)c1ccoc1C)c1ccccc1	8%	-5%	14µM*	-12%	-17%	0%
CCOC(=O)CSc1nc2sc3c(c2c(=O)n1Cc1ccccc1)CC(C)CC3 (stereo not drawn)	.	.	.	.	-8%	-5%
CC(C)OCCCn1c(=O)c2ccccc2n2c(-c3cc(Cl)ccc3O)nnc12	.	.	.	.	0%	29%
Cc1ccc(NC(=O)C2C(c3ccccc3)C2(Cl)Cl)c(C)c1 (stereo not drawn)	8%	0%	7%	28µM*	?	-1%
Cc1ccc(-n2c(Cc3cccn3C)nnc2SCC(=O)Nc2nnc(C)s2)cc1	17%	7%	4%	43%	-1%	?
CCOc1ccccc1NC(=O)Cn1c(=O)nc(-c2ccccc2F)c2cc(Cl)ccc21	.	.	.	.	3%	5%
CCn1c(-c2ccc(-c3ccccc3)cc2)c[nH]c1=S	7%	4%	1%	-47%	-24%	0%
COc1cc(CNc2ncc(-c3ccc(Br)cc3)n2C)cc(OC)c1OC	-14%	?	-3%	40%	8%	?
COc1ccc(-c2n[nH]c(=S)n2-c2ccc(C)cc2)cc1OC	-6%	26%	14µM*	-21%	5µM*	-2%
COC(=O)c1ccc2[nH]c(C3(O)CCCCC3)c(C)c2c1	-1%	.	.	-20%	3%	.
CCc1cccc2c(-c3ccc(F)cc3)nc(SCC(=O)Nc3ccccc3)nc12	.	.	.	.	1%	-2%
CCN(CC(=O)Nc1c(F)cccc1F)C(=O)c1ccc2c(c1)NC(=O)C(C)S2 (stereo not drawn)	-1%	.	.	-31%	0%	-11%
CCCOc1ccc(NC(=O)C(=O)NCCCn2ccnc2)cc1	-9%	0%	-2%	-5%	-1%	-13%
Cc1[nH][nH]c(=O)c1C(c1ccc(-c2cccc(Cl)c2)o1)c1c(C)[nH][nH]c1=O	-8%	5µM*	3%	-35%	?	1%
CC(C)c1ccc2[nH]c(O)c(N=NC(=O)c3cccc(S(=O)(=O)N4CCCCC4)c3)c2c1	3%	-5%	5%	6.3µM*	-3%	-3%
COC(=O)CN1C(=O)CSc2ccc(S(=O)(=O)Nc3cccc(C)c3)cc21	.	.	.	.	6%	4%
CCCSc1nc(-n2ncc(C#N)c2N)c2c3c(sc2n1)CCC(C)C3 (stereo not drawn)	-11%	-5%	-1%	2µM*	1%	-9%
